Consider 48 compounds from PubChem BioAssay AID624296 (National Center for Advancing Translational Sciences (NCATS), 2012).

In all, about 350,000 compounds went through this assay and about 9,900 (2.8%) were called active. Another 15% or so got no clear call; they are omitted. Only a selection was taken, and actives are over-represented in it overall. A number with no mark means an inactive call. The call rests on the fitted dose curve; in most records, active means well fitted activation curve with a large enough effect; inconclusive means small, poorly fitted or top-dose-only effect; inactive means no such curve, though single readings can be large or run the other way.
Potency means the concentration at half of the fitted maximal effect.

The test is described as follows: A quantitative high throughput screen for small molecules that induce DNA re-replication in MCF 10a normal breast cells. Further: nearly all actives have a fitted effect of over 50% in size. On activity, positive = re-replication: % of control where 0% means no effect. Particulars: MCF 10A DNA re-replication, Hoechst nuclear intensity, 48 h; series mostly up to 46.1 µM; activity, positive = re-replication: at the top concentration.
Consider `Cc1ccc(S(=O)(=O)N(C)C)cc1NC(=O)c1ccc(-n2cncn2)c([N+](=O)[O-])c1`, for which the “activity, positive = re-replication” value is 1.7%. For the compound `Cc1c(C)n(Cc2ccc(Cl)cc2)c2ccc(C(=O)NCCCN3CCOCC3)cc12`, the Potency is 23.1 µM (active). Turning to `COc1cc(/C=C/C(=O)OCC(=O)NCCCc2ccccc2)ccc1O`, the “activity, positive = re-replication” value is 6.85%. Same read-out and setting: the value for `CCOc1ccc(-c2n[nH]c(C)c2-c2ccccn2)c(O)c1` was 25.8%; that for `CN(C(=O)c1ccc(NC(=O)Cc2cccc(NC(=O)C3CCN(C(=O)c4ccccc4)CC3)c2)cc1)C1CC1` was -0.344%; that for `O=C(CN1C(=O)NC2(CCOc3ccccc32)C1=O)NCc1ccc(F)cc1` (stereo not drawn) was 0.67%. As for `NS(=O)(=O)c1ccc(CNC(=S)NC(=O)c2ccco2)cc1`, the “activity, positive = re-replication” value is -22.5%.

Regarding `O=C(COC(=O)c1cccnc1Cl)Nc1ccc(S(=O)(=O)N2CCOCC2)cc1`, the “activity, positive = re-replication” value is -0.82%. In the case of `CCCCOC(=O)Cn1c(=O)n(CC(=O)OCCCC)c2cc(C)ccc21`, the “activity, positive = re-replication” value is 7.6%. For `O=C(O)CCC(=O)N(Cc1ccccc1)Cc1ccccc1`, the Potency is 0.731 µM (active). On to `O=C(Nc1ccccc1)c1nnsc1S(=O)(=O)c1ccc(Cl)cc1`, for which the Potency is 13 µM (active). `Cc1ccc(NC(=O)c2sc3nc(N)c(C#N)cc3c2N)cc1`: the “activity, positive = re-replication” value was 99%.

As for `CC(C)CN1CC(C)C(=O)N(c2ccccc2)C1=S` (stereo not drawn), the “activity, positive = re-replication” value is 10.6%. Same read-out and setting: the value for `OCC[C@H]1C[C@@H](O)[C@H](O)[C@@]2(OCCc3ccccc32)O1` was -2.2%. For `Cc1cc(C)c2c(=O)[nH]c(SCC(=O)Nc3ccc(Br)cc3)nc2n1`, the Potency was 11.6 µM (active). Consider `Cc1cccn2c(=O)c3cc(C#N)c(=NC(=O)c4cccnc4)n(CC4CCCO4)c3nc12` (stereo not drawn), for which the Potency was 13 µM (active).

On to `Cc1ccc(C)c(NC(=O)COC(=O)c2nn(C)c(=O)c3ccccc23)c1`, for which the “activity, positive = re-replication” value is -0.108%. As to `N#Cc1c(-c2ccccc2)c(-c2ccccc2)n[nH]c1=O`, the Potency was 2.59 µM (active). For the compound `CC(C)(C)OC(=O)c1c(N)n(CCCN2CCCC2=O)c2nc3ccccc3nc12`, the “activity, positive = re-replication” value was -3.82%. Regarding `O=C(C(Cl)Cl)N1CCN(c2ccccn2)CC1`, the “activity, positive = re-replication” value is -1.55%. As to `CCOc1ccc(/C=C(/C#N)c2nnc(N3CCOCC3)n2-c2ccccc2)cc1OC`, the “activity, positive = re-replication” value was -7.13%.

As to `Cc1ccc(CNC(=O)CC(NC(=O)c2ccccc2)c2ccccc2)cc1` (stereo not drawn), the “activity, positive = re-replication” value is 1.97%. On to `COc1ccccc1N1CC(C(=O)Nc2ccc(S(=O)(=O)N3CCOCC3)cc2)CC1=O` (stereo not drawn), for which the “activity, positive = re-replication” value is -0.803%. Consider `COc1ccc(-c2ccc3c(c2)C2CC3CCN2CCC#N)cc1` (stereo not drawn), for which the “activity, positive = re-replication” value was 1.97%. For the compound `O=C(Cn1cc(/C=N/NC(=O)c2cccc(C(F)(F)F)c2)c2ccccc21)Nc1ccc(F)cc1`, the Potency was 20.6 µM (active). For the compound `C[C@H](CO)N1C[C@H](C)[C@H](CN(C)CC2CC2)Oc2ccc(NC(=O)CCN3CCOCC3)cc2C1=O`, the “activity, positive = re-replication” value was 0.189%. As to `Cc1cc(C)c(C#N)c(SCC(=O)N(CC(C)C)C2CCS(=O)(=O)C2)n1` (stereo not drawn), the “activity, positive = re-replication” value is 0.222%.

As for `COC(=O)[C@]1(CC(C)C)N[C@H](c2ccc(SC3CCCCC3)cc2)[C@@H]2C(=O)N(C)C(=O)[C@@H]21`, the “activity, positive = re-replication” value is -1.67%. On to `Cc1ccccc1-c1cc(C(=O)NCc2cccs2)n(CC2CC(c3cccnc3)=NO2)n1` (stereo not drawn), for which the “activity, positive = re-replication” value was -25.3%.

Turning to `CCOC(=O)C1CCN(C(=O)CN2C(=O)NC(C)(c3ccc4cc(OC)ccc4c3)C2=O)CC1` (stereo not drawn), the “activity, positive = re-replication” value is 13.8%.

As to `O=C(COC(=O)Cc1ccc([N+](=O)[O-])cc1)NC1CCCCCC1`, the “activity, positive = re-replication” value is -3.78%.

On to `COc1ccccc1NC(=O)N(O)C1(C#N)CCCCC1`, for which the “activity, positive = re-replication” value is -4.11%. `Cc1ccc(OC(=O)c2cc3ccccc3o2)cc1`: the “activity, positive = re-replication” value is -4.63%. On the same count and under the same terms, the value for `CC(C)(C)C(=O)Nc1cccc(-c2ccc[nH]2)n1` was -0.678%. Regarding `CCOc1cc(-c2cc(-c3ccc(OC)cc3)nc(N)c2C#N)ccc1O`, the “activity, positive = re-replication” value was 12.9%. Take `O=C(Nc1nnc(-c2ccccc2)o1)c1cc(-c2cccs2)nc2ccccc12`: the Potency is 2.06 µM (active). Take `COc1ccc(C2CC(=O)Nc3sc(=N)c4c(N)c(C#N)c(N)nc4c32)cc1OC` (stereo not drawn): the “activity, positive = re-replication” value is -0.0368%. The same measure, in the same setting: then `O=C(CN1C(=O)COc2ccccc21)NCCN1CCc2ccccc2C1`, with 1.31%. For the compound `CCOC(=O)C1=C(CC)Nc2ccccc2N=C1NC(=O)c1cccc(S(=O)(=O)N2CCCC2)c1`, the Potency is 23.1 µM (active). As to `O=S(=O)(Nc1ncnc2sccc12)c1cccc(F)c1`, the “activity, positive = re-replication” value was 7.7%. On the same count and under the same terms, the value for `CCN(C(=O)COC(=O)c1ccccc1O)c1cccc2ccccc12` was -2.15%. Same read-out and setting: the value for `COc1ccccc1C(CNC(=O)c1ccc(C)c(S(=O)(=O)N2CCCCC2)c1)N(C)C` (stereo not drawn) was -2.66%; that for `COc1ccc2oc(C(=O)NCc3ccco3)c(C)c2c1` was 14.5%. Same read-out and setting: the value for `COc1ccc(CNC(=O)C[C@H]2C[C@H](C(=O)N3CCOCC3)[C@@]3(C)c4[nH]c5cc(CCC(=O)N(C)C)ccc5c4CCN3C2=O)cc1OC` was -2.67%. Consider `COc1cccc(C(=O)OCC(=O)c2[nH]c(C)c(C(C)=O)c2C)c1`, for which the “activity, positive = re-replication” value is 15.1%. On to `NC(=O)c1ncn([C@@H]2O[C@H](CNCc3cnc(N4CCOCC4)s3)[C@@H](O)[C@H]2O)n1`, for which the “activity, positive = re-replication” value is 4.83%.

As for `CSc1ccc(S(=O)(=O)NCC(=O)OCC(=O)NC2(C#N)CCCCC2)cc1[N+](=O)[O-]`, the “activity, positive = re-replication” value is -9.34%.

Take `COc1ccc2[nH]c3c(c2c1)CCN1C(=O)C(CC(=O)NCc2cccc(C(F)(F)F)c2)C[C@H](C(=O)N2CCOCC2)[C@@]31C` (stereo partly drawn): the “activity, positive = re-replication” value is -13.4%.
